# PubChem BioAssay AID504326 (The Scripps Research Institute Molecular Screening Center, 2011)
# In all, about 340,000 compounds went through this assay and about 990 (0.29%) were called active. No stated cut-off is given here; in the data, active means activation above about 18%; inactive means the rest. Only a selection was taken, and actives are over-represented in it overall.
# Target: Mu-type opioid receptor (Homo sapiens) + Delta-type opioid receptor (Homo sapiens) (UniProt P35372+P41143)
# Experiment: inducers of mu-delta opioid receptor heterodimers – cell-based, luminescence, primary screen (AID 504326);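 further: 0% = vehicle-treated cells and 100% = reference agonist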
# Conditions: cells, OPRM1-OPRD1 heterodimerization, at 9.3 µM, active compounds read high
# Mu-type opioid receptor (Homo sapiens) + Delta-type opioid receptor (Homo sapiens), sequence (P35372 whole entry, looked up): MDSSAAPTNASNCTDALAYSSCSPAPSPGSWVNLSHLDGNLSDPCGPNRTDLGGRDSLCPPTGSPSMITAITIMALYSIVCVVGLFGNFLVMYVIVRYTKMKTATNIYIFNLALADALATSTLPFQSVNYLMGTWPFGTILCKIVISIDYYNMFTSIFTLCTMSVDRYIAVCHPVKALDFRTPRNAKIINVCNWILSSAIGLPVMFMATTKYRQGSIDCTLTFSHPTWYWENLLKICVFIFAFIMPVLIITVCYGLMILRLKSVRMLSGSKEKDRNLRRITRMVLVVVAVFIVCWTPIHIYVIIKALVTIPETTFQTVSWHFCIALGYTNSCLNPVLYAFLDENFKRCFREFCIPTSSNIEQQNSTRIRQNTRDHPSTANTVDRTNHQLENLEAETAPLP
# Mu-type opioid receptor (Homo sapiens) + Delta-type opioid receptor (Homo sapiens), sequence (P41143 whole entry, looked up): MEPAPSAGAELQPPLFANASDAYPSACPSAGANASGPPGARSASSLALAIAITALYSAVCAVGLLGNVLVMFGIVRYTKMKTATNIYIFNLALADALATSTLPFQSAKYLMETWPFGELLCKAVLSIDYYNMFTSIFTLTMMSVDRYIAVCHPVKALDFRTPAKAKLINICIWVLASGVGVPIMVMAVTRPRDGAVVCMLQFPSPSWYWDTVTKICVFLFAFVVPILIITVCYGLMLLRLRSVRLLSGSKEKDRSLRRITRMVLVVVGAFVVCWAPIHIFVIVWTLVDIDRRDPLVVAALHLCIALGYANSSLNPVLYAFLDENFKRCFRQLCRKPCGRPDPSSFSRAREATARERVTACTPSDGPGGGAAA
row,Structure (SMILES),activation
1,CCOC(=O)c1c(C)[nH]c2c1-c1ccccc1C(=O)C2=O,22.6% (active)
2,Cc1ccc(Nc2ccccc2N)cc1,21.4% (active)
3,COC(=O)C1=C(C)N(C)C(=S)NC1c1cc(OC)ccc1OC (configuration not stated),1.16% (inactive)
4,COc1ccccc1C(=O)COC(=O)COc1ccc(C#N)cc1,-3.44% (inactive)
5,C=CCN(C(=O)c1cc(C)cc(C)c1)C1(C(=O)Nc2ccccc2)CCN(C(C)C)CC1,0.59% (inactive)
6,COc1cccc(CNc2nc(C(F)(F)F)nc3ccccc23)c1,5.18% (inactive)
7,COC(=O)c1ccc(C23CC4(C2)[C@H](CN(Cc2cccnc2)[C@@H]4c2ccccc2)C3c2ccc(Cl)nc2)cc1 (some centres not stated),19.2% (active)
8,Cc1ccc(N2C(=O)N3[C@@H]4c5ccccc5OC[C@@H]4[C@@H](c4ccccc4)[C@@]3(C)C2=O)cc1,-1.07% (inactive)
9,CCOc1ccc(-c2c(C)n([O-])c3c([n+]2=O)CCCC3)cc1,-0.63% (inactive)
10,CCOc1cc(S(=O)(=O)NC2CC(C)(C)NC(C)(C)C2)ccc1F,-2.58% (inactive)
11,CN(Cc1ccc(F)cc1)C(=O)CN1C(=O)c2ccccc2S1(=O)=O,-2.95% (inactive)
12,COc1ccc(C(=O)Nc2cc(C)ccc2NC(=O)COc2ccccc2)cc1,0.51% (inactive)
13,Oc1cccc2ccc(/C=C/c3ccc(Br)s3)nc12,1.72% (inactive)
14,COc1ccc(CNC(=O)c2cc(C(=O)C3CC3)c[nH]2)cc1,-1.28% (inactive)
15,CC(C)NS(=O)(=O)c1ccc(NC(=O)C2CCCCC2)cc1,-1.18% (inactive)
16,N#C/C(=C(/O)COC(=O)COc1ccc(Cl)cc1)c1nc2ccccc2[nH]1,24.4% (active)
17,COc1ccc(Cc2nnc(N/N=C/c3ccccc3O)[nH]c2=O)cc1OC,-0.28% (inactive)
18,O=C(Nc1ccc(OC(F)(F)F)cc1)c1ccc2c(c1)no[n+]2[O-],22% (active)
19,COc1cc(/C=N/NC(=O)Cc2ccccc2)cc(OC)c1OC,-1.52% (inactive)
20,Cc1ccn(C(CC(=O)c2ccc(Br)cc2)C(=O)O)n1 (configuration not stated),-1.91% (inactive)
21,CCCOc1ccc(C(=O)C(CCC(CNCC)C(=O)c2ccc(OCCC)cc2)CNCC)cc1 (configuration not stated),11.1% (inactive)
22,Clc1ccc(C2[C@H]3CN(CC4CCCCC4)[C@H](c4ccccc4)C34CC2(c2cccnc2)C4)cn1 (some centres not stated),-1.67% (inactive)

row,Structure (SMILES),activation
1,CCn1nnnc1SCC(=O)Nc1ccc(N(C)C)cc1,-1.37% (inactive)
2,CS(=O)(=O)N(C(=O)NC(=O)NC1CCS(=O)(=O)C1)C1CCCCC1 (configuration not stated),1.27% (inactive)
3,Cc1ccc(S(=O)(=O)N(CC(=O)Nc2cccnc2)c2ccc(Br)cc2)cc1,24.9% (active)
4,COc1cc2c(cc1OC)CC1(CCCCC1)N=C2,-3.02% (inactive)
5,COc1cc(/C=N/NC(=O)Nc2ccccc2)ccc1OCCOc1ccccc1C,28% (active)
6,CCCCN(C(=O)COc1ccc(NC(C)=O)cc1)C1CCS(=O)(=O)C1 (configuration not stated),-1.71% (inactive)
7,CCc1ccc(C(CNc2nc(C(F)(F)F)nc3ccccc23)N(C)C)cc1 (configuration not stated),81.6% (active)
8,COC(=O)C1=C(O)/C(=C/c2ccc(OCC(=O)Nc3ccccc3)cc2)N=C1C,-3.18% (inactive)
9,N#C/C(=C(/O)COc1cccc2ccccc12)c1nc2ccccc2[nH]1,20.5% (active)
10,CN(C)CCCN(C(=O)c1ccc(S(=O)(=O)N2CCCc3ccccc32)cc1)c1nc2ccc(F)cc2s1,268% (active)
11,CCOC(=O)CC(NC(=O)C1c2ccccc2Oc2ccccc21)c1ccc(C)cc1 (configuration not stated),-2.87% (inactive)
12,Cc1ccc(C)c(N(CC(=O)NCc2ccco2)C(=O)CCC(=O)Nc2ccccn2)c1,-3.72% (inactive)
13,COc1ccc(C(CNCC(=O)Nc2ccccc2F)N(C)C)cc1 (configuration not stated),149% (active)
14,COCCCNc1nc2c(-c3cccc(C)c3)nnn2c2ccc(Cl)cc12,41.8% (active)
15,Cc1ccc(C)c(S(=O)(=O)Nc2cccc(-n3cnnn3)c2)c1,-2.5% (inactive)
16,C=CCOc1ccc(/C=C/C(=O)OC(C)C(=O)Nc2ccc(NC(C)=O)cc2)cc1 (configuration not stated),-0.11% (inactive)
17,COc1cccc(CC2(CO)CCCN(Cc3nc(-c4cccs4)oc3C)C2)c1 (configuration not stated),0.45% (inactive)
18,O=C(NCc1ccccn1)Nc1ccc(Cl)cc1,-2.12% (inactive)
19,COc1ccc2sc(N(CCCN(C)C)C(=O)c3ccc(S(=O)(=O)N(C)C4CCCCC4)cc3)nc2c1,-0.93% (inactive)
20,COc1ccc(C(CCN(Cc2ccc(OC)c(OC)c2)C(=O)CCl)c2ccccc2)cc1 (configuration not stated),91.3% (active)
21,CC(C)(C)c1nnc2sc(SCC(O)=C(C#N)c3nc4ccccc4[nH]3)nn2c1=O,-3.45% (inactive)
22,Cc1cccc(N2CCN(C(=O)c3ccccc3NC(=O)C3CCCCC3C(=O)O)CC2)c1 (configuration not stated),-1.68% (inactive)

row,Structure (SMILES),activation
1,CC(=O)c1ccc(NC(=O)C(C)NCc2ccc(Cl)cc2)cc1 (configuration not stated),-0.65% (inactive)
2,CCOC(=O)c1sc(NC(=O)C2CSC3(C)CCC(=O)N23)nc1C (configuration not stated),-4.78% (inactive)
3,COc1ccc(/C=C/C(=O)Nc2ccc(C34CC5CC(CC(O)(C5)C3)C4)cc2)cc1OC,3.53% (inactive)
4,CCc1ccc(N(CC(=O)NCc2cccnc2)S(=O)(=O)c2ccccc2)cc1,-1.13% (inactive)
5,CC(=O)N1CCN(C(=O)C2(NC(=O)Nc3ccc(C)cc3)CCCCC2)CC1,-2.72% (inactive)
6,O=C(NCc1ccccn1)c1cnc2sccn2c1=O,-2.49% (inactive)
7,O=C(CNC(=O)c1ccccc1F)c1ccc(Br)cc1,-3.5% (inactive)
8,COCCN(C(=O)CCC(=O)Nc1nccs1)C(C(=O)NCCC(C)C)c1ccc(F)cc1 (configuration not stated),-1.57% (inactive)
9,Cc1ccc2cccc(O)c2[n+]1[O-],4.35% (inactive)
10,C[C@H]1CCC(=O)N([C@H](CSc2ccccc2)Cc2ccccc2)CC1,2.5% (inactive)
11,Clc1ccc(COn2c(-c3ccc(Cl)cc3Cl)nc3ncccc32)cc1,55.9% (active)
12,Cc1ccc(C(=O)NCC(c2cccs2)N(C)C)cc1S(=O)(=O)N1CCOCC1 (configuration not stated),7.26% (inactive)
13,COCCNC(=O)C(c1ccc(C)cc1)N(C(=O)CCC(=O)Nc1ccccn1)c1cccc(C)c1 (configuration not stated),-0.25% (inactive)
14,O=C(CC(NC(=O)c1ccccc1)c1ccccc1)Nc1ccc(F)c(F)c1 (configuration not stated),1.24% (inactive)
15,O=C(NC1CCC(O)CC1)c1ccc(S(=O)(=O)NCc2ccco2)cc1 (configuration not stated),-2.16% (inactive)
16,CCOC(=O)c1c(NC(=O)CNC2CCCc3ccccc32)sc(C(N)=O)c1C (configuration not stated),9.2% (inactive)
17,COCCCNC(=O)Cn1cc(/C=C(\C#N)C(=O)N2CCN(c3ccccc3)CC2)c2ccccc21,-0.49% (inactive)
18,CC(OC(=O)c1ccc([N+](=O)[O-])cc1)C(=O)NCC1CCCCC1 (configuration not stated),0.26% (inactive)
19,CC(C)N(Cc1nnc(-c2ccccc2Br)o1)C(=O)c1cc(Cl)nc2ccccc12,-1.2% (inactive)
20,Cc1cc(NC(=O)c2cc3ccccc3o2)no1,-2.3% (inactive)
21,CN1CCN(NC(=O)Nc2ccc(Br)cc2)CC1,-3.59% (inactive)
22,COc1ccc(N2C(=O)c3ccccc3NC2c2ccc(OC)c(CN3CCOCC3)c2)cc1 (configuration not stated),-3.57% (inactive)

row,Structure (SMILES),activation
1,O=C(Cc1ccc(S(=O)(=O)N2CCOCC2)s1)N1CCN(c2ccc(C(F)(F)F)cc2[N+](=O)[O-])CC1,-0.92% (inactive)
2,CN(Cc1ccccc1)C(=O)c1ccc(COc2ccccc2)cc1,1.93% (inactive)
3,O=[N+]([O-])c1ccc(N2CCSCC2)cc1O,0.34% (inactive)
4,CCOC(=O)C1=C(C)c2ccccc2OC1(C)C(=O)OCC (configuration not stated),-0.33% (inactive)
5,CCCCNC(=O)CSc1nc2n[nH]c(C)c2c(=N)n1-c1cccc(Cl)c1C,0.12% (inactive)
6,CCCC1(C(=O)OC)NC(c2ccco2)C2C(=O)N(C)C(=O)C21 (configuration not stated),-1.73% (inactive)
7,CCn1c(SCC(=O)Nc2ccc(C)cc2)nc2nc3c(cc2c1=O)CCCC3,-0.65% (inactive)
8,CC(C)CC(=O)N=C1SC2CS(=O)(=O)CC2N1CCc1ccccc1 (configuration not stated),-2.17% (inactive)
9,CCc1ccc(NC(=O)CS(=O)CC(=O)N2CCN(c3ccccc3F)CC2)cc1 (configuration not stated),-0.39% (inactive)
10,C=C(C)COc1ccc(-c2ncncc2-c2ccc(OC)cc2)c(O)c1,0.28% (inactive)
11,Cc1c(NC(=O)C(C)OC(=O)c2c3c(nc4ccccc24)CCC(C)C3)c(=O)n(-c2ccccc2)n1C (configuration not stated),-2.46% (inactive)
12,COc1ccc(-n2nnnc2-c2nc3ccccc3s2)cc1,20.4% (active)
13,COc1ccc(NC(=O)CN2C(=O)COc3ccc(S(=O)(=O)N4CCOCC4)cc32)c(OC)c1,-1.21% (inactive)
14,COc1cccc(-n2c(SCC(=O)NC3CCCCC3)nc3n[nH]c(C)c3c2=N)c1,0.14% (inactive)
15,COc1cccc(NC(=O)c2ccccc2N(Cc2ccccc2)S(C)(=O)=O)c1,-3.67% (inactive)
16,O=C(NCc1cn2ccsc2n1)Nc1cccc(Cl)c1,-4.06% (inactive)
17,COCC(=O)Nc1ccc(Br)cc1,-3.01% (inactive)
18,CCOc1ccc(Br)cc1S(=O)(=O)Nc1ccc(C(=O)OC(C)C(=O)N(C)c2ccccc2)cc1 (configuration not stated),2.35% (inactive)
19,CC(=O)CSc1nc(CCc2ccccc2)c(C#N)c(=O)[nH]1,-2.33% (inactive)
20,C[C@H]1CC[C@]2(O[C@@H](CCO)C[C@@H](O)[C@@H]2O)O1,3.63% (inactive)
21,Cc1ccc(-n2c(SCC(=O)NCCC3=CCCCC3)nc3n[nH]c(C)c3c2=N)cc1Cl,27.3% (active)
